Reference: PubChem BioAssay AID1159580 (chemical genetic matrix, 2015)
“And” between values parts separate entries of the source, which are not always exact repeats. Equal values may be shown once. Among all 5,500 compounds or so, about 2,000 (36%) were called active. Inconclusive results (about 18%) are left out. No stated cut-off is given here; in the data, active means normalized growth mostly below about 0.91 (no sharp cut-off); inconclusive means no clear call, values can overlap the other calls; inactive means mostly above about 0.92. The list shows a part of the results.

Experiment: chemical genetic growth profiling, strain panel (AID 1159580);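 further: tested at 20 µM; growth read once vehicle control cultures reached saturation at 30 °C; 1 = growth at the plate median or of vehicle wells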
Conditions: S. cerevisiae deletion strains, growth OD

Measured: normalized growth

CCCc1cc(=O)[nH]c(=S)[nH]1
inactive: locus YAL013W, strain DEP1, stronger effect = lower value 1.02 | locus YAL021C, strain ccr4, stronger effect = lower value 1.02 | locus YAL026C, strain drs2, stronger effect = lower value 1.03 | locus YAL030W, strain snc1, stronger effect = lower value 1.02 | locus YBL061C, strain skt5, stronger effect = lower value 1.03 | locus YBR009C, strain hhf1, stronger effect = lower value 1.02 | locus YBR021W, strain FUR4, stronger effect = lower value 0.987 | locus YBR023C, strain chs3, stronger effect = lower value 1.02 | locus YBR171W, strain sec66, stronger effect = lower value 1.04 | locus YBR229C, strain ROT2, stronger effect = lower value 1 | locus YBR231C, strain swc5, stronger effect = lower value 1 | locus YBR279W, strain paf1, stronger effect = lower value 0.988 | locus YCL011C, strain gbp2, stronger effect = lower value 1.01 | locus YCL016C, strain dcc1, stronger effect = lower value 1.01 | locus YCL029C, strain bik1, stronger effect = lower value 0.994 | locus YCL069W, strain vba3, stronger effect = lower value 1.02 | locus YCR088W, strain abp1, stronger effect = lower value 1.01 | locus YDL005C, strain med2, stronger effect = lower value 1.03 | locus YDL035C, strain GPR1, stronger effect = lower value 1.01 | locus YDL040C, strain nat1, stronger effect = lower value 1.01 | locus YDL074C, strain BRE1, stronger effect = lower value 1.03 | locus YDL101C, strain DUN1, stronger effect = lower value 1.01 | locus YDL134C, strain PPH21, stronger effect = lower value 1.01 | locus YDL185W, strain tfp1, stronger effect = lower value 1.02 | locus YDL192W, strain arf1, stronger effect = lower value 1 | locus YDR001C, strain nth1, stronger effect = lower value 1.01 | locus YDR069C, strain doa4, stronger effect = lower value 1.01 | locus YDR101C, strain arx1, stronger effect = lower value 0.985 | locus YDR137W, strain rgp1, stronger effect = lower value 1.02 | locus YDR150W, strain NUM1, stronger effect = lower value 1.01 | locus YDR159W, strain sac3, stronger effect = lower value 0.995 | locus YDR162C, strain NBP2, stronger effect = lower value 1.02 | locus YDR195W, strain ref2 0.999 | locus YDR297W, strain sur2, stronger effect = lower value 1.01 | locus YDR318W, strain mcm21, stronger effect = lower value 0.985 | locus YDR334W, strain swr1, stronger effect = lower value 1.03 | locus YDR335W, strain msn5, stronger effect = lower value 1.01 | locus YDR388W, stronger effect = lower value 0.989 | locus YDR392W, strain spt3, stronger effect = lower value 0.997 | locus YDR502C, strain sam2, stronger effect = lower value 0.989 | locus YEL003W, strain gim4, stronger effect = lower value 1.01 | locus YEL037C, strain rad23, stronger effect = lower value 1.03 | locus YEL061C, strain CIN8 (second series), stronger effect = lower value 1.03 | locus YEL061C, strain CIN8, stronger effect = lower value 1.01 | locus YER015W, strain faa2, stronger effect = lower value 1.01 | locus YER016W, strain bim1, stronger effect = lower value 1 | locus YER110C, stronger effect = lower value 0.991 | locus YER111C, strain swi4, stronger effect = lower value 1 | locus YER155C, strain BEM2 (second series), stronger effect = lower value 1.04 | locus YER155C, strain BEM2, stronger effect = lower value 1.01 | locus YER167W, strain BCK2, stronger effect = lower value 1.01 | locus YFR010W, strain ubp6, stronger effect = lower value 1.02 | locus YGL078C, strain dbp3, stronger effect = lower value 0.996 | locus YGL086W, strain mad1, stronger effect = lower value 0.987 | locus YGL167C, strain pmr1, stronger effect = lower value 1.02 | locus YGL173C, strain kem1, stronger effect = lower value 1.04 | locus YGL227W, strain vid30, stronger effect = lower value 1.03 | locus YGL240W, strain doc1, stronger effect = lower value 1 | locus YGL248W, strain PDE1, stronger effect = lower value 1.01 | locus YGL253W, strain hxk2, stronger effect = lower value 0.995 | locus YGR078C, strain PAC10, stronger effect = lower value 1 | locus YGR135W, strain pre9, stronger effect = lower value 0.994 | locus YGR229C, strain SMI1, stronger effect = lower value 1.02 | locus YGR252W, strain gcn5, stronger effect = lower value 0.901 | locus YHR013C, strain ard1, stronger effect = lower value 1.09 | locus YHR027C, strain rpn1, stronger effect = lower value 1.01 | locus YHR030C, strain SLT2, stronger effect = lower value 1.02 | locus YHR079C, strain IRE1 (second series), stronger effect = lower value 0.983 | locus YHR079C, strain IRE1, stronger effect = lower value 1.03 | locus YHR094C, strain hxt1, stronger effect = lower value 0.993 | locus YHR129C, strain ARP1, stronger effect = lower value 1.02 | locus YHR142W, strain chs7, stronger effect = lower value 1.05 | locus YHR200W, strain rpn10, stronger effect = lower value 1.01 | locus YIL066C, strain RNR3, stronger effect = lower value 1 | locus YIL073C, strain SPO22, stronger effect = lower value 0.955 | locus YIL125W, strain kgd1, stronger effect = lower value 1 | locus YIR030C, strain dcg1, stronger effect = lower value 0.998 | locus YJL092W, strain hpr5, stronger effect = lower value 1.02 | locus YJL095W, strain BCK1 (second series), stronger effect = lower value 1.02 | locus YJL095W, strain BCK1, stronger effect = lower value 1.01 and 0.999 | locus YJL115W, strain asf1, stronger effect = lower value 1.02 | locus YJL129C, strain trk1, stronger effect = lower value 1.01 | locus YJL134W, strain LCB3, stronger effect = lower value 1.01 | locus YJL154C, strain vps35, stronger effect = lower value 1 | locus YJL164C, strain tpk1, stronger effect = lower value 1.02 | locus YJL166W, strain qcr8, stronger effect = lower value 1.04 | locus YJL168C, strain set2, stronger effect = lower value 0.989 | locus YJL187C, strain SWE1 (second series), stronger effect = lower value 1.01 | locus YJR043C, strain POL32, stronger effect = lower value 1 | locus YJR066W, strain TOR1, stronger effect = lower value 0.971
